Several values for one entry are separate records, joined by “and”; a condition that tells them apart may be missing. Equal entries are not always repeated. Activity calls are given as the source filed them. The calls were made as follows: active = hit-call score of the fitted dose curve at least 0.9, where 1 is the maximum; inactive = score below 0.9.
Read-out: TIMP metallopeptidase inhibitor 2 (TIMP2), TIMP2 (gene 7077)
Experiment: BSK_KF3CT_TIMP2: BioMAP Diversity Plus: KF3CT Assay for TIMP metallopeptidase inhibitor 2 (TIMP2) Biomarker Activity (AID 2283071)
Settings: primary human keratinocytes with fibroblasts; actives raise or lower the signal
Experimental: BSK_KF3CT is a cell-based, multiplexed-readout assay that uses keratinocytes and foreskin fibroblasts, a human skin primary cell co-culture, with measurements taken at 24 hours after chemical dosing in a 96-well plate.BSK_KF3CT_TIMP2 is an assay component measured in the BSK_KF3CT assay. It measures TIMP-2 antibody related to regulation of gene expression using ELISA technology.Data from the assay component BSK_KF3CT_TIMP2 was analyzed into 1 assay endpoint. This assay endpoint, BSK_KF3CT_TIMP2, was analyzed with bidirectional fitting relative to DMSO as the negative control and baseline of activity. Using a type of binding reporter, gain or loss-of-signal activity can be used to understand changes in the signaling as they relate to the gene TIMP2. Furthermore, this assay endpoint can be referred to as a primary readout, because this assay has produced multiple assay endpoints where this one serves a signaling function. To generalize the intended target to other relatable targets, this assay endpoint is annotated to the protease inhibitor intended target family, where the subfamily is metalloproteinase inhibitor.
The levels of cell surface (or secreted, indicated by the prefix "s") biomarker endpoints were measured by ELISA. Overt cytotoxicity to cells in confluent adherent cultures (all systems other than the BT system) was assessed by measuring total protein levels using sulforhodamine B (SRB) staining in parallel cultures at the time of biomarker measurements, indicated as SRB endpoints. For proliferation assays for adherent cell types, individual cell types are cultured at sub-confluence and relative cell numbers quantified by SRB staining at time points optimized for each system (48 h: 3C and CASM3C systems; 72 h: BT and HDF3CGF systems; 96 h: SAg system). SRB was performed by staining cells with 0.1% SRB after fixation with 10% TCA and reading wells at 560 nm.Viability and proliferation of PBMC (T cells) was quantified by Alamar Blue reduction for the SAg and BT systems. For PBMC viability (referred to as PBMC Cytotoxicity within the assay endpoint names), cells were plated (75,000/well in a 96-well plate) and then chemical samples added for 1 h before addition of activators, SEB and TSST-1 (20 ng/mL final concentration each). Cells were incubated for 90 h. Then, Alamar Blue (20 uL/well) (Invitrogen, Cat DAL1100) was added for 6 h, and the plates were read with a fluorescence microplate reader at 546/580 nm (excitation/emission). For PBMC proliferation, cells were plated and activated as above but incubated for only 16 h prior to addition of Alamar Blue. Plates were read after 6 h.

Row | Structure (SMILES) | outcome | AC50
1 | CCOC(=O)CC(=O)C(F)(F)C(F)(F)F | inactive | –
2 | O=C(O)C(F)(F)OC(F)(F)C(F)(F)OC(F)(F)C(F)(F)OC(F)(F)F | inactive | –
3 | C[C@]12CC[C@H]3C(=CCc4cc(O)ccc43)[C@@H]1CCC2=O | inactive | –
4 | Cc1ccc(O)c(-n2nc3ccccc3n2)c1 | inactive | –
5 | OCC(F)(F)C(F)(F)C(F)(F)C(F)(F)C(F)(F)C(F)(F)C(F)(F)C(F)(F)CO | – | 55.2 µM (active) and 48.6 µM (active)
6 | CCN=C1C=CC(=C(c2ccc(N(CC)CC)cc2)c2ccc(N(CC)CC)cc2)c2ccccc21 | – | 1.87 µM (active) and 1.66 µM (active)
7 | CCN(CC)c1ccc(C=O)cc1 | inactive | –
8 | O=C(Cl)C(F)(F)C(F)(F)C(F)(F)C(F)(F)C(F)(F)C(F)(F)C(F)(F)F | inactive | –
9 | CC1=CC2C3C=CC(C3)C2C1C (stereo not given) | inactive | –
10 | Cc1cnccn1 | inactive | –
11 | OCC(O)CC(F)(F)C(F)(F)C(F)(F)C(F)(F)C(F)(F)C(F)(F)C(F)(F)C(F)(F)F (stereo not given) | inactive | –
12 | O=C(O)CCC(F)(F)C(F)(F)C(F)(F)F | inactive | –
13 | O=C=NCc1cccc(CN=C=O)c1 | inactive | –
14 | O=C1C=CC(=O)N1c1ccc(Cc2ccc(N3C(=O)C=CC3=O)cc2)cc1 | – | 2.2 µM (active)
15 | CCN(CC)c1ccc(N=Nc2ccccc2)cc1 | inactive | –
16 | OCC(O)CC(F)(F)C(F)(F)C(F)(F)C(F)(F)F (stereo not given) | inactive | –
17 | CCN(CCO)S(=O)(=O)C(F)(F)C(F)(F)C(F)(F)C(F)(F)C(F)(F)C(F)(F)C(F)(F)C(F)(F)F | inactive | –
18 | CO[Si](C)(CCC(F)(F)C(F)(F)C(F)(F)C(F)(F)C(F)(F)C(F)(F)F)OC | inactive | –
19 | O=C(O)CCC(F)(F)C(F)(F)C(F)(F)C(F)(F)C(F)(F)C(F)(F)C(F)(F)F | inactive | –
20 | C=CC(=O)OCCC(F)(F)C(F)(F)C(F)(F)C(F)(F)F | inactive | –

Row | Structure (SMILES) | outcome | AC50
21 | O=S(=O)(O)CCC(F)(F)C(F)(F)C(F)(F)C(F)(F)C(F)(F)C(F)(F)C(F)(F)C(F)(F)F | inactive | –
22 | OC(O)C(F)(F)C(F)(F)F | inactive | –
23 | CCN(CC)c1ccc(C=O)c(O)c1 | inactive | –
24 | Nc1cc([N+](=O)[O-])cc(Cl)c1O | inactive | –
25 | O=C=Nc1cccc2c(N=C=O)cccc12 | inactive | –
26 | CN(C(=O)C(F)(F)C(F)(F)C(F)(F)F)[Si](C)(C)C | inactive | –
27 | Cc1cc(O)c(C(C)(C)C)cc1C(C)(C)C | – | 2.05 µM (active)
28 | O=C(O)C(F)(F)C(F)(F)C(F)(F)C(=O)O | inactive | –
29 | OCCCC(F)(F)C(F)(F)C(F)(F)C(F)(F)C(F)(F)C(F)(F)C(F)(F)C(F)(F)F | – | 14.5 µM (active) and 8.21 µM (active)
30 | O=C1c2c(O)ccc(Nc3ccc(CCO)cc3)c2C(=O)c2c([N+](=O)[O-])ccc(O)c21 | – | 0.54 µM (active)
31 | CC(C)CCCC(C)CCO (stereo not given) | – | 30.5 µM (active)
32 | NC(=O)C(F)(F)C(F)(F)C(F)(F)F | inactive | –
33 | CCOC(C=C(C)CCC=C(C)C)OCC | – | 31.2 µM (active)
34 | Cc1ccc(S(=O)(=O)C(I)I)cc1 | – | 2.35 µM (active)
35 | C[Si](Cl)(Cl)CCC(F)(F)C(F)(F)C(F)(F)C(F)(F)C(F)(F)C(F)(F)F | inactive | –
36 | CC(C)(C)c1cc(CCC(=O)NCCCCCCNC(=O)CCc2cc(C(C)(C)C)c(O)c(C(C)(C)C)c2)cc(C(C)(C)C)c1O | inactive | –
37 | C=CC(=O)OCC(F)(F)C(F)(F)C(F)(F)C(F)(F)C(F)(F)C(F)(F)C(F)(F)C(F)F | inactive | –
38 | NCC(F)(F)C(F)(F)C(F)(F)C(F)(F)C(F)(F)C(F)(F)C(F)(F)C(F)(F)F | inactive | –
39 | NC(=O)C(F)(F)C(F)(F)C(F)(F)C(F)(F)C(F)(F)C(F)(F)C(F)(F)F | inactive | –
40 | OCC(F)(F)C(F)(F)C(F)(F)C(F)(F)C(F)(F)C(F)(F)CO | inactive | –
